Experimental data taken from PubChem BioAssay AID1159580 (chemical genetic matrix, 2015).
The campaign covered roughly 5,500 compounds. About 2,000 (36%) were called active. About 18% were inconclusive and are not listed. No stated cut-off is given here; in the data, active means normalized growth mostly below about 0.91 (no sharp cut-off); inconclusive means no clear call, values can overlap the other calls; inactive means mostly above about 0.92. The list shows a part of the results.

Assay: chemical genetic growth profiling, strain panel (AID 1159580);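 further: tested at 20 µM; growth read once vehicle control cultures reached saturation at 30 °C; 1 = growth at the plate median or of vehicle wells; lower values mean less growth of the strain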
Conditions: growth OD

Measured: normalized growth

CC1(C)O[C@@H]2CC3C4C[C@H](F)C5=CC(=O)C=CC5(C)C4C(O)CC3(C)[C@]2(C(=O)CO)O1 (some centres undefined)
inactive: S. cerevisiae deletion strains, locus YKL009W, strain mrt4, hits give low values 0.996 | S. cerevisiae deletion strains, locus YKL068W, hits give low values 0.992 | S. cerevisiae deletion strains, locus YKL085W, strain MDH1 (second series), hits give low values 1.01 | S. cerevisiae deletion strains, locus YKL085W, strain MDH1, hits give low values 1.01 | S. cerevisiae deletion strains, locus YKL160W, strain elf1, hits give low values 0.967 | S. cerevisiae deletion strains, locus YKL190W, strain CNB1, hits give low values 1.01 | S. cerevisiae deletion strains, locus YKR001C, strain vps1, hits give low values 1.01 | S. cerevisiae deletion strains, locus YKR026C, strain gcn3, hits give low values 0.988 | S. cerevisiae deletion strains, locus YKR091W, strain srl3, hits give low values 0.985 | S. cerevisiae deletion strains, locus YLL001W, strain dnm1, hits give low values 0.978 | S. cerevisiae deletion strains, locus YLL026W, hits give low values 1.02 | S. cerevisiae deletion strains, locus YLL041C, strain sdh2, hits give low values 0.981 | S. cerevisiae deletion strains, locus YLR027C, strain aat2, hits give low values 0.992 | S. cerevisiae deletion strains, locus YLR039C, strain RIC1, hits give low values 0.995 | S. cerevisiae deletion strains, locus YLR058C, strain SHM2, hits give low values 1.02 | S. cerevisiae deletion strains, locus YLR102C, strain apc9, hits give low values 0.981 | S. cerevisiae deletion strains, locus YLR113W, strain HOG1, hits give low values 1.04 | S. cerevisiae deletion strains, locus YLR221C, strain rsa3, hits give low values 1.02 | S. cerevisiae deletion strains, locus YLR258W, strain gsy2, hits give low values 0.984 | S. cerevisiae deletion strains, locus YLR262C, strain YPT6 (second series), hits give low values 0.969 | S. cerevisiae deletion strains, locus YLR262C, strain YPT6, hits give low values 1 | S. cerevisiae deletion strains, locus YLR268W, strain sec22, hits give low values 1.01 | S. cerevisiae deletion strains, locus YLR320W, strain mms22, hits give low values 0.981 | S. cerevisiae deletion strains, locus YLR330W, strain CHS5, hits give low values 1.02 | S. cerevisiae deletion strains, locus YLR342W, strain FKS1 (second series), hits give low values 1 | S. cerevisiae deletion strains, locus YLR342W, strain FKS1, hits give low values 0.978 | S. cerevisiae deletion strains, locus YLR357W, strain rsc2, hits give low values 0.933 | S. cerevisiae deletion strains, locus YLR370C, strain arc18, hits give low values 0.981 | S. cerevisiae deletion strains, locus YLR371W, strain rom2, hits give low values 0.988 | S. cerevisiae deletion strains, locus YLR384C, strain iki3, hits give low values 0.992 | S. cerevisiae deletion strains, locus YLR418C, strain cdc73, hits give low values 0.977 | S. cerevisiae deletion strains, locus YML016C, strain PPZ1, hits give low values 1.02 | S. cerevisiae deletion strains, locus YML032C, strain rad52, hits give low values 0.979 | S. cerevisiae deletion strains, locus YML120C, strain ndi1, hits give low values 1 | S. cerevisiae deletion strains, locus YML124C, strain tub3, hits give low values 0.992 | S. cerevisiae deletion strains, locus YMR058W, strain fet3, hits give low values 1.01 | S. cerevisiae deletion strains, locus YMR078C, strain ctf18, hits give low values 1 | S. cerevisiae deletion strains, locus YMR125W, strain sto1, hits give low values 0.979 | S. cerevisiae deletion strains, locus YMR129W, hits give low values 1.01 | S. cerevisiae deletion strains, locus YMR205C, strain PFK2, hits give low values 0.981 | S. cerevisiae deletion strains, locus YMR223W, strain ubp8, hits give low values 0.996 | S. cerevisiae deletion strains, locus YMR231W, strain pep5, hits give low values 0.978 | S. cerevisiae deletion strains, locus YMR263W, strain SAP30, hits give low values 1.02 | S. cerevisiae deletion strains, locus YMR307W, strain GAS1, hits give low values 1.07 | S. cerevisiae deletion strains, locus YNL067W, strain RPL9B, hits give low values 1.03 | S. cerevisiae deletion strains, locus YNL071W, strain lat1, hits give low values 0.987 | S. cerevisiae deletion strains, locus YNL153C, strain GIM3, hits give low values 1.03 | S. cerevisiae deletion strains, locus YNL183C, strain NPR1, hits give low values 0.953 | S. cerevisiae deletion strains, locus YNL209W, strain ssb2, hits give low values 0.974 | S. cerevisiae deletion strains, locus YNL233W, strain BNI4, hits give low values 1.02 | S. cerevisiae deletion strains, locus YNL248C, strain rpa49, hits give low values 0.927 | S. cerevisiae deletion strains, locus YNL250W, strain rad50, hits give low values 0.993 | S. cerevisiae deletion strains, locus YNL271C, strain bni1, hits give low values 0.97 | S. cerevisiae deletion strains, locus YNL298W, strain CLA4, hits give low values 0.988 | S. cerevisiae deletion strains, locus YNL307C, strain MCK1, hits give low values 0.98 | S. cerevisiae deletion strains, locus YNL322C, strain KRE1 (second series), hits give low values 0.963 | S. cerevisiae deletion strains, locus YNL322C, strain KRE1, hits give low values 1.01 | S. cerevisiae deletion strains, locus YNR049C, strain mso1, hits give low values 0.974 | S. cerevisiae deletion strains, locus YNR052C, strain pop2, hits give low values 0.993 | S. cerevisiae deletion strains, locus YOL006C, strain TOP1, hits give low values 1.01 | S. cerevisiae deletion strains, locus YOL012C, strain htz1 0.907 | S. cerevisiae deletion strains, locus YOL147C, strain pex11, hits give low values 0.992 | S. cerevisiae deletion strains, locus YOR001W, strain rrp6, hits give low values 1.01 | S. cerevisiae deletion strains, locus YOR061W, strain CKA2, hits give low values 1.02 | S. cerevisiae deletion strains, locus YOR069W, strain VPS5, hits give low values 1.01 | S. cerevisiae deletion strains, locus YOR070C, strain gyp1, hits give low values 0.984 | S. cerevisiae deletion strains, locus YOR080W, strain dia2, hits give low values 0.977 | S. cerevisiae deletion strains, locus YOR083W, strain WHI5, hits give low values 0.918 | S. cerevisiae deletion strains, locus YOR106W, strain vam3, hits give low values 0.976 | S. cerevisiae deletion strains, locus YOR136W, strain idh2, hits give low values 0.994 | S. cerevisiae deletion strains, locus YOR144C, strain elg1, hits give low values 0.984 | S. cerevisiae deletion strains, locus YOR184W, strain ser1, hits give low values 0.982 | S. cerevisiae deletion strains, locus YOR231W, strain MKK1, hits give low values 1.02 | S. cerevisiae deletion strains, locus YOR265W, strain rbl2, hits give low values 1.01 | S. cerevisiae deletion strains, locus YOR270C, strain vph1, hits give low values 0.955 | S. cerevisiae deletion strains, locus YOR290C, strain snf2, hits give low values 0.964 | S. cerevisiae deletion strains, locus YOR316C, strain cot1, hits give low values 0.983 | S. cerevisiae deletion strains, locus YPL051W, strain arl3, hits give low values 0.981 | S. cerevisiae deletion strains, locus YPL055C, strain LGE1, hits give low values 1.04 | S. cerevisiae deletion strains, locus YPL078C, strain atp4, hits give low values 0.977 | S. cerevisiae deletion strains, locus YPL106C, strain sse1, hits give low values 0.95 | S. cerevisiae deletion strains, locus YPL240C, strain hsp82, hits give low values 0.992 | S. cerevisiae deletion strains, locus YPL256C, strain CLN2, hits give low values 1.03 | S. cerevisiae deletion strains, locus YPR119W, strain clb2, hits give low values 0.987 | S. cerevisiae deletion strains, locus YPR141C, strain kar3, hits give low values 0.996 | S. cerevisiae deletion strains, locus YPR163C, strain tif3, hits give low values 0.988 | S. cerevisiae deletion strains, locus YPR167C, strain met16, hits give low values 0.987 | S. cerevisiae deletion strains, strain wtn01, hits give low values 0.984 | S. cerevisiae strains, strain wild type, hits give low values 1.02
